Assay [1] concerns the target Rap guanine nucleotide exchange factor 3 (Homo sapiens) (UniProt O95398). Put plainly: Confirmatory qHTS for agonist of cAMP-regulated guanine nucleotide exchange factor 3 (EPAC1) (AID 1645881).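 Note: EPAC1 catalysed release of BODIPY-GDP from Rap1B seen as fluorescence loss; 100% = effect of cAMP agonist control; nearly all actives have a fitted effect of over 75% in size.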
The target in assay [2] is Rap guanine nucleotide exchange factor 4 (Homo sapiens) (UniProt Q8WZA2). Briefly: Confirmatory qHTS for agonist of cAMP-regulated guanine nucleotide exchange factor 4 (EPAC2) (AID 1645884).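 Note: nucleotide exchange releases bodipy-GDP from Rap1 and this lowers its fluorescence; % is set by controls: 0 for no effect and ±100 for the full control effect; nearly all actives have a fitted effect of over 65% in size.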
Chain of Rap guanine nucleotide exchange factor 4 (Homo sapiens) (Q8WZA2 whole entry, looked up): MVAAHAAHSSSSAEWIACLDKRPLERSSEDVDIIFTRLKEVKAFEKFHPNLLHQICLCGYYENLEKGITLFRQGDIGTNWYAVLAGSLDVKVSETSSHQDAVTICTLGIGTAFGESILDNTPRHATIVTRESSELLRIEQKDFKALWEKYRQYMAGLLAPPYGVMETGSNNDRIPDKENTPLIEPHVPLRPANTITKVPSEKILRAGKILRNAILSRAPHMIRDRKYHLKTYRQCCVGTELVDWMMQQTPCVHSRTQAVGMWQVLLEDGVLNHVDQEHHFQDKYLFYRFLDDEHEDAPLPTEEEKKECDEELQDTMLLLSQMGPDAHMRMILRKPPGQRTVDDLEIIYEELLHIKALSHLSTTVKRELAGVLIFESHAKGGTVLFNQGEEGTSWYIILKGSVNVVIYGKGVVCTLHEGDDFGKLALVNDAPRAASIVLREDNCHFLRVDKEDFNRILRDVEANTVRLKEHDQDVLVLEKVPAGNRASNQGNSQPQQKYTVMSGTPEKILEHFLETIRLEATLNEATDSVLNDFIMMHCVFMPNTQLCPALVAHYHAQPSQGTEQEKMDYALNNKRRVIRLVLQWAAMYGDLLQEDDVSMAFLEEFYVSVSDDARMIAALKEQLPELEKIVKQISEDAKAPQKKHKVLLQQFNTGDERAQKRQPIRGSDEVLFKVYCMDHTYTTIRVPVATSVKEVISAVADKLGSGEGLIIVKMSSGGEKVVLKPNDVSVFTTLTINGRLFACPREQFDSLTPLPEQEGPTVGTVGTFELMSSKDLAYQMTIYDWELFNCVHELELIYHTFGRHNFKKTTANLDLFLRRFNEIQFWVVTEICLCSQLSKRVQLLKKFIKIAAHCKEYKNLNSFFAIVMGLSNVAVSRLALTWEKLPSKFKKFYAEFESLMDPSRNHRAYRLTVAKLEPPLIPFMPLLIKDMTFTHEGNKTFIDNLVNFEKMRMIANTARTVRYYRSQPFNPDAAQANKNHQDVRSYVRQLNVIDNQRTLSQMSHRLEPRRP
Assay [3] has the same target. Briefly: Confirmatory qHTS for antagonist of cAMP-regulated guanine nucleotide exchange factor 4 (EPAC2) (AID 1645885). For activity change, negative = inhibition: % is set by controls: 0 for no effect and ±100 for the full control effect. Note: nearly all actives have a fitted effect of over 25% in size. Note: potency is the fitted concentration of half-maximal effect.
The target in assay [4] is Rap guanine nucleotide exchange factor 3 (Homo sapiens) (UniProt O95398). Put plainly: Counterscreen qHTS for antagonist of cAMP-regulated guanine nucleotide exchange factor 3 (EPAC1) (AID 1645888).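 Note: fluorescence loss as bound BODIPY-GDP is released from Rap1B; % of control where 0% means no effect.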 In outline: (§1)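 Rap1B–BODIPY-GDP (250 nM) with 50 uM GDP; compounds pin-transferred to 9.74 nM–152 uM final (activator) or from 7.32 nM upwards (inhibitor). Fluorescence Ex/Em 480/540 nm read at 5 and 30 min, then after adding cAMP or buffer, at room temperature.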
Chain of Rap guanine nucleotide exchange factor 3 (Homo sapiens) (O95398 whole entry, looked up): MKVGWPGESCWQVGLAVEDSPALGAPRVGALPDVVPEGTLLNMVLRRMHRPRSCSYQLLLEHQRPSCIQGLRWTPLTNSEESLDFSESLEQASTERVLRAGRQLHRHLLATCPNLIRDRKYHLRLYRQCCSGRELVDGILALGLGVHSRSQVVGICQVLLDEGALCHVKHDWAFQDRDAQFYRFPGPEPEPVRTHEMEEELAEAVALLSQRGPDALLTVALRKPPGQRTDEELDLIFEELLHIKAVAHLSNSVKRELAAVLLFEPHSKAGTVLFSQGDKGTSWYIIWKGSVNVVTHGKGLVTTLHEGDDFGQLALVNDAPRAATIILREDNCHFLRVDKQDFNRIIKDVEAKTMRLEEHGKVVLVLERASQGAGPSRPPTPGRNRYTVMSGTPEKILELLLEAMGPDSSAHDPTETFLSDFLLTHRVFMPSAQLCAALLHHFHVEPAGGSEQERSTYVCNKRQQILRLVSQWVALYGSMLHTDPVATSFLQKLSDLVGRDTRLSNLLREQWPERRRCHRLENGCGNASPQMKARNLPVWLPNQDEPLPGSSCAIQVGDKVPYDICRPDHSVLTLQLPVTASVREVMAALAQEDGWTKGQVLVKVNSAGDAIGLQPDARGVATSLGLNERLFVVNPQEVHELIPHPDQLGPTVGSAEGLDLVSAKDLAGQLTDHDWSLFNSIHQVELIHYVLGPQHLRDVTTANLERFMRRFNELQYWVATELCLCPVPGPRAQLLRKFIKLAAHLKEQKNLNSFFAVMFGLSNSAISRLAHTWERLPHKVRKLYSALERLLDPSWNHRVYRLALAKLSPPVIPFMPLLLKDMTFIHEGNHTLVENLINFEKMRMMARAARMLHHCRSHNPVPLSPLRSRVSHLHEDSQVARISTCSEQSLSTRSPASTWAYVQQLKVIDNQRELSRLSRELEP

For assay [5] the target is unchanged. Briefly: Counterscreen qHTS for agonist of cAMP-regulated guanine nucleotide exchange factor 3 (EPAC1) (AID 1645889). Note: % of control where 0% means no effect; nearly all actives have a fitted effect of over 40% in size. In outline:
as §1

Results filed as inconclusive are left out. Unmarked numbers belong to inactive results. Calls of active or inactive are those of the source. Calls come from the whole dose curve; as a rule, active = well fitted curve in the direction sought with a large enough effect; inconclusive = small, poorly fitted or top-dose-only effect, or another doubt; inactive = no such curve, though single readings can be large; an effect the other way counts as inactive or inconclusive.

Regarding `O=C(Nc1c2c(nc3ccccc13)CCCC2)c1ccccc1F`, the Potency result in assay [1] and in assay [3] was “inactive” each time. Further, the activation in assay [2] was -3.93% [at 17.1 µM, percent relative to cAMP agonist control]; in assay [5], 12.9% [at 30.8 µM]. In addition, the activity change, negative = inhibition in assay [4] was -18.6% [at 30.8 µM].

Regarding `CCC(C)n1c(SCC(=O)Nc2ccc3[nH]c(=O)[nH]c3c2)nc2ccccc2c1=O` (stereo not given), the Potency result in assay [1] and in assay [3] was “inactive” each time. In addition, the activation in assay [2] was 1.51% [at 17.1 µM, percent relative to cAMP agonist control]; in assay [5] it was 13.5% [at 30.8 µM]. Further, the activity change, negative = inhibition in assay [4] is -15% [at 30.8 µM].

Turning to `COc1ccccc1Cc1c(-c2ccco2)nc2c(C)cc(Br)cn12`, the Potency result in assay [1] and in assay [3] was “inactive” throughout. Also, the activation was 7.54% [at 17.1 µM, percent relative to cAMP agonist control] in assay [2] and 13.2% [at 30.8 µM] in assay [5]. For the same molecule, in assay [4], the activity change, negative = inhibition was -14.6% [at 30.8 µM].

For the molecule `O=C1NC[C@H](Cc2ccc(O)cc2)N(C[C@@H]2CCCN2C[C@H](Cc2ccc(O)cc2)N2C[C@H](Cc3ccccc3)N(CC3CCCCC3)C(=O)C2=O)C1=O`, the Potency entry in assay [1] and in assay [3] was “inactive” throughout. In addition, the activation in assay [2] was -4.51% [at 17.1 µM, percent relative to cAMP agonist control]; in assay [5], 17.8% [at 30.8 µM]. In addition, the activity change, negative = inhibition in assay [4] is -13.5% [at 30.8 µM].

In the case of `Cc1cc2nc(-c3ccco3)c(Cc3cccc(F)c3)n2c(C)c1Br`, the Potency result in assay [1] and in assay [3] was “inactive” throughout. For the same molecule, the activation is 6.3% [at 17.1 µM, percent relative to cAMP agonist control] in assay [2] and 10.5% [at 30.8 µM] in assay [5]. Also, in assay [4], the activity change, negative = inhibition is -4.32% [at 30.8 µM].

Take `Cc1cccc(NC(=O)CSCC(=O)N(C)CCOc2ccc(Cl)cc2)c1`: the Potency entry in assay [1], in assay [2], in assay [3], in assay [4] and in assay [5] was “inactive” each time.

In the case of `CCn1c(SCC(=O)Nc2sc3c(c2C(N)=O)CCC(C)C3)nnc1-c1ccco1` (stereo not given), the Potency entry in assay [1], in assay [2], in assay [3], in assay [4] and in assay [5] was “inactive” throughout.

On to `Cc1cccc(C)c1-c1ccc(CN2C(CC(C)C)C(=O)N(Cc3cn(CCO)nn3)CCS2(=O)=O)cc1` (stereo not given), for which the Potency entry in assay [1] and in assay [3] was “inactive” each time. Further, the activation in assay [2] is -6.44% [at 17.1 µM, percent relative to cAMP agonist control]; in assay [5], 18.7% [at 30.8 µM]. Besides, the activity change, negative = inhibition in assay [4] was 9.55% [at 30.8 µM].

As for `Cc1cc2ccccc2n1CCNC(=O)C1CCCCC1`, the Potency result in assay [1], in assay [2], in assay [4] and in assay [5] was “inactive” each time. Also, the Potency in assay [3] was 95.3 µM (active).

As to `CC(C)c1cccc(-c2ccc3c(c2)S(=O)(=O)c2cccc(C(=O)O)c2C3=O)c1`, the Potency result in assay [1], in assay [2], in assay [3], in assay [4] and in assay [5] was “inactive” throughout.

With `Cc1ccc(S(=O)(=O)Nc2ccc(S(=O)(=O)Nc3nccs3)cc2)cc1C`, the Potency entry in assay [1], in assay [2], in assay [3], in assay [4] and in assay [5] was “inactive” in each case.

With `NS(=O)(=O)c1ccc(NC(=O)c2cccc(N3C(=O)c4ccccc4C3=O)c2)cc1`, the Potency result in assay [1] and in assay [3] was “inactive” each time. Further, the activation in assay [2] was 3.4% [at 17.1 µM, percent relative to cAMP agonist control]; in assay [5], 23.3% [at 30.8 µM]. Further, in assay [4], the activity change, negative = inhibition was 2.18% [at 30.8 µM].

`CC1C(=O)N(Cc2cn(Cc3ccco3)nn2)CCS(=O)(=O)N1Cc1ccc(-c2cccnc2)cc1` (stereo not given): the Potency result in assay [1] and in assay [3] was “inactive” each time. The activation is -1.85% [at 17.1 µM, percent relative to cAMP agonist control] in assay [2] and 21.5% [at 30.8 µM] in assay [5]. For the same molecule, the activity change, negative = inhibition in assay [4] is 0.588% [at 30.8 µM].

For `O=C(NN1C(=O)/C(=C/C=C/c2ccco2)SC1=S)c1ccncc1`, the Potency result in assay [1], in assay [2], in assay [3], in assay [4] and in assay [5] was “inactive” each time.

As for `O=C(N[C@H](Cc1ccc(Cl)cc1)C(=O)O)OCC1c2ccccc2-c2ccccc21`, the Potency entry in assay [1] and in assay [3] was “inactive” each time. The activation was -11.8% [at 17.1 µM, percent relative to cAMP agonist control] in assay [2] and 8.84% [at 30.8 µM] in assay [5]. In assay [4], the activity change, negative = inhibition is -5.81% [at 30.8 µM].

For `O=C(Nc1cccnc1)c1c(O)c2cccc3c2n(c1=O)CC3`, the Potency entry in assay [1] and in assay [3] was “inactive” throughout. Besides, the activation was 9.2% [at 17.1 µM, percent relative to cAMP agonist control] in assay [2] and 22.3% [at 30.8 µM] in assay [5]. In assay [4], the activity change, negative = inhibition is -2.81% [at 30.8 µM].

For the molecule `COC(=O)c1ccc(-c2ccc(/C=N/N3C(=O)C4C5C=CC(C6CC56)C4C3=O)o2)cc1` (stereo not given), the Potency result in assay [1] and in assay [3] was “inactive” each time. Further, the activation in assay [2] is 1.41% [at 17.1 µM, percent relative to cAMP agonist control]; in assay [5], 7.8% [at 30.8 µM]. The activity change, negative = inhibition in assay [4] is -3.98% [at 30.8 µM].

As to `OC(c1cc(F)cc(Cl)c1)c1ncc(-c2cccc(C(F)(F)F)c2)[nH]1` (stereo not given), the Potency result in assay [1] and in assay [3] was “inactive” throughout. Also, the activation in assay [2] was -1.66% [at 17.1 µM, percent relative to cAMP agonist control]; in assay [5] it was 19.7% [at 30.8 µM]. Also, the activity change, negative = inhibition in assay [4] is -12% [at 30.8 µM].

For `O=C(Nc1ccc(NC(=O)c2ccco2)c(Cl)c1)c1ccc2c(c1)OCCO2`, the Potency result in assay [1], in assay [2], in assay [3], in assay [4] and in assay [5] was “inactive” each time.

The values above are taken from PubChem BioAssay (NCATS).
